Assay outcomes: PubChem BioAssay, National Center for Advancing Translational Sciences (NCATS)
The sample as a whole holds a higher share of hits than the screen did.
nsP2pro inh – Primary qHTS for inhibitors of NSP2Pro chikungunya virus (CHIKV); Polyprotein P1234 (Chikungunya virus (strain S27-African prototype)), Q8JUX6; FRET peptide cleavage, nsP2pro, fluorescence 1 h; Potency, µM (titrated, usually from 24.9 µM), without a hit: top-dose activity change, negative = inhibition, hits mostly inhibitors; hit rate 1.1% among 31,000; AID 1964107, 2024; also: nearly all actives have a fitted effect of over 60% in size
Target sequence (Q8JUX6 whole entry, looked up): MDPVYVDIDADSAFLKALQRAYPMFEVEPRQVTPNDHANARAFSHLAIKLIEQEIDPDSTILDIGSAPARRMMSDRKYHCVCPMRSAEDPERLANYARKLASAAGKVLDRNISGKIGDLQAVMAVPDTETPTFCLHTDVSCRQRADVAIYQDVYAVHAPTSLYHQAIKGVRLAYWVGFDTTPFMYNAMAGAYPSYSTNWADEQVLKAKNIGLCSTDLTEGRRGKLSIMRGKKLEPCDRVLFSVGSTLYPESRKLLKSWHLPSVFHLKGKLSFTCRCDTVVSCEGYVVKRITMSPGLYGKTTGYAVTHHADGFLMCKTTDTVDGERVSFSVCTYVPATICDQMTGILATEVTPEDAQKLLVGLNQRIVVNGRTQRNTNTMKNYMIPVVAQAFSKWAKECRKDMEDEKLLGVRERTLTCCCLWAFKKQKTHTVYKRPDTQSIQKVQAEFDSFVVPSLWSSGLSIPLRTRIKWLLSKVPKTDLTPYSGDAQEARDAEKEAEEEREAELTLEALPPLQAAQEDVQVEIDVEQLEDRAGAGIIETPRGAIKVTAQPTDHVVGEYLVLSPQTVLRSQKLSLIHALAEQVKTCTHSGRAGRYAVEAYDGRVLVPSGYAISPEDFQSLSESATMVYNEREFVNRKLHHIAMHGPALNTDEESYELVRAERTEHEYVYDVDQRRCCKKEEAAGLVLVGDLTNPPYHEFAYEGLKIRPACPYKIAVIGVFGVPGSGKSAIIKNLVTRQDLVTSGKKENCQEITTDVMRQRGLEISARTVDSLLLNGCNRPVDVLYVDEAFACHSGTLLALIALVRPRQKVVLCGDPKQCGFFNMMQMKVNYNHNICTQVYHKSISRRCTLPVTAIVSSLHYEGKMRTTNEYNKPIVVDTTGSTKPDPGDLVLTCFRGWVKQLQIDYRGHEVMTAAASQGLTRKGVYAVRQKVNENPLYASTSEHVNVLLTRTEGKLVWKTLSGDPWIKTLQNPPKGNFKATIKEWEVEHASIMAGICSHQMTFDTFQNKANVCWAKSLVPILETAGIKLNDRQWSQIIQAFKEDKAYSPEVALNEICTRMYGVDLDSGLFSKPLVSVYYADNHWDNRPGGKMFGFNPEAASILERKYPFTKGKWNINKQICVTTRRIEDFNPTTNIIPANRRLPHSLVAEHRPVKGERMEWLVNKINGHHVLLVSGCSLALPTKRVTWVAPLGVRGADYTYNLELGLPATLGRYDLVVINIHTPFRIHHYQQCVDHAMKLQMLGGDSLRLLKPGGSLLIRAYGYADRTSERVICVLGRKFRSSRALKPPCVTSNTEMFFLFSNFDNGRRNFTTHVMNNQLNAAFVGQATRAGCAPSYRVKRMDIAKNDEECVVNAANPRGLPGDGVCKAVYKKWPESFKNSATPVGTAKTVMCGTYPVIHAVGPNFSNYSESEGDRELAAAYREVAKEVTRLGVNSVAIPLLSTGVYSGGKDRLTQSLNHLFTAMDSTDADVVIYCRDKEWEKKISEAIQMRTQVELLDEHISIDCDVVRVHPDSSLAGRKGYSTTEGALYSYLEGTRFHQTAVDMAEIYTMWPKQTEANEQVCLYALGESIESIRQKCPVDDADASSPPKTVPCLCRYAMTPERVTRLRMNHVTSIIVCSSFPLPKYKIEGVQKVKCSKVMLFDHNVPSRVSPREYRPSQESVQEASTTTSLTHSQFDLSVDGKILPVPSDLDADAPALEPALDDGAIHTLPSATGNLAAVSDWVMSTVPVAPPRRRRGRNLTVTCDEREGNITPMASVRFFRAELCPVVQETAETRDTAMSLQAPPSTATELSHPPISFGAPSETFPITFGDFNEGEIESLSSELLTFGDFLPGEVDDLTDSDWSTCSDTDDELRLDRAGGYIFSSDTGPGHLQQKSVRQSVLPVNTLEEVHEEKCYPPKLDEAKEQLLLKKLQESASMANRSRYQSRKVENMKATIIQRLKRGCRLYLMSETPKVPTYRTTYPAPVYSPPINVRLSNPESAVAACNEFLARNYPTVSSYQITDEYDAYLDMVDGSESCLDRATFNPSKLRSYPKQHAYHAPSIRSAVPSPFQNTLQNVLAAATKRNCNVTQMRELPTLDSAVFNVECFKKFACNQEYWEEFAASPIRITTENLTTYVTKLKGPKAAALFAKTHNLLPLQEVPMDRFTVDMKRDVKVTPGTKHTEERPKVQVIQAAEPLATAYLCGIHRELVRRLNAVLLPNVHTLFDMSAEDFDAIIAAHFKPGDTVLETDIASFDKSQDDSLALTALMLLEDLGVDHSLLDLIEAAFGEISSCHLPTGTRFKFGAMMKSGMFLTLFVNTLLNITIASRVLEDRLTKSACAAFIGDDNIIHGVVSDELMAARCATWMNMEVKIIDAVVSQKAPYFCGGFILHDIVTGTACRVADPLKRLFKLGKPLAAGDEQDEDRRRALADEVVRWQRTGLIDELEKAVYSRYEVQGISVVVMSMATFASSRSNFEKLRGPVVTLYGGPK
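Recombinant nsP2pro (150 nM) was preincubated with compound 15 min at room temperature in 10 mM Tris-HCl pH 8.0, 0.01% Tween 20. Peptide 2 FRET substrate (2.5 uM) was then added and fluorescence read after 1 h. Seven-point series, up to 25 uM.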
CHIKV nsP2 cell – Secondary cell base assay for inhibitors of NSP2Pro Chikungunya virus (CHIKV); shares compounds with nsP2pro inh; Potency, µM (highest dose often 51.1 µM), inactives show top-dose activity change, negative = inhibition, usual class: inhibitors; cell-based CHIKV nsP2 protease reporter assay; AID 1964100, 2024; hit rate 10% among 450; also: nearly all actives have a fitted effect of over 70% in size
CHIKV NSP2 FL – Selectivity profile for inhibitors of NSP2Pro chikungunya virus (CHIKV): Full length NSP2 enzyme counterscreen (CHIKV-NSP2); hit rate 39% among 410; Potency, µM (highest dose often 50.7 µM), for inactives: at the top dose activity change, negative = inhibition, usual class: inhibitors; Full-length CHIKV NSP2 protease enzymatic counterscreen; AID 1964101, 2024; shares compounds with nsP2pro inh; also: nearly all actives have a fitted effect of over 65% in size
Furin counterscr – Selectivity profile for inhibitors of NSP2Pro chikungunya virus (CHIKV): Human furin counterscreen | hit rate 6% among 410 | shares compounds with nsP2pro inh | AID 1964102, 2024 | Recombinant human furin enzymatic counterscreen, fluorogenic substrate | Potency, µM (titrated, usually from 50.6 µM), for inactives: at the highest dose activity change, negative = inhibition, actives largely listed as inhibitors
NS23 peptide cs – Selectivity profile for inhibitors of NSP2Pro chikungunya virus (CHIKV): Endogenous NS2/3 peptide Counterscreen. hit rate 34% among 410. shares compounds with nsP2pro inh. Purified CHIKV nsP2 protease, endogenous NS2/3 peptide cleavage. Potency, µM (highest dose often 51 µM), without a hit: at the top dose activity change, negative = inhibition, usual class: inhibitors; also: nearly all actives have a fitted effect of over 55% in size
Papain cs – Selectivity profile for inhibitors of NSP2Pro chikungunya virus (CHIKV): Papain Counterscreen; shares compounds with nsP2pro inh; purified papain protease activity, enzymatic inhibition; Potency, µM (top dose mostly 51 µM), for inactives: top-dose activity change, negative = inhibition, hits mostly inhibitors; hit rate 5% among 410; AID 1964104, 2024
nsP2pro confirm – Confirmatory qHTS for inhibitors of NSP2Pro chikungunya virus (CHIKV); shares compounds with nsP2pro inh; CHIKV nsP2 protease enzymatic activity, qHTS; Potency, µM (doses to about 25.5 µM), for inactives: at the highest dose activity change, negative = inhibition, hits mostly inhibitors; hit rate 43% among 410; AID 1964105, 2024; also: nearly all actives have a fitted effect of over 75% in size
HCV NS3 counter – Selectivity profile for inhibitors of NSP2Pro chikungunya virus (CHIKV): NS34A-HCV Counterscreen; HCV NS3/4A protease biochemical counterscreen; shares compounds with nsP2pro inh; hit rate 20% among 410; Potency, µM (series often up to 50.9 µM), actives largely listed as inhibitors; also: nearly all actives have a fitted effect of over 55% in size
Numbers without * were called inactive; i = inactive; ? = inconclusive; [ ] = remark or other dose. Calls follow the shape of the full dose curve. % is scaled to controls: 0 for no effect and ±100 for the full control effect; potency is read from the fitted curve at half-maximal effect.

SMILES	nsP2pro inh	others
O=C(COc1ccccc1Cl)N1CCN(CCc2ccncc2)CC1	-25.2%
Cc1noc(C)c1-c1cnc(Nc2ccc(CN3CCN(C)CC3)cc2)c2c1CCO2	-9.1%[39.2 µM]
Cc1cc(C)cc(NC(=O)CSc2nc3sc4c(c3c(=O)[nH]2)CCCC4)c1	-21.1%
CN(CCCCCCN(C)C(=O)Oc1ccc[n+](C)c1)C(=O)Oc1ccc[n+](C)c1	-4.2%
COc1ccc(CNc2nc(-c3ccco3)nn2S(=O)(=O)c2ccc3ccccc3c2)cc1OC	?	CHIKV nsP2 cell=15.5%
CN1C[C@H](C(=O)N[C@]2(C)O[C@@]3(O)[C@@H]4CCCN4C(=O)[C@H](Cc4ccccc4)N3C2=O)C=C2c3cccc4[nH]cc(c34)C[C@H]21	?	CHIKV nsP2 cell=8.6%;CHIKV NSP2 FL=?;Furin counterscr=-13.8%;NS23 peptide cs=13µM*;Papain cs=45.9%;nsP2pro confirm=?;HCV NS3 counter=i
O=C1NS(=O)(=O)c2cc(Br)ccc21	-1.6%
O=C(Nc1ccc(N2CCC(c3ccccc3)C2)c(C(=O)O)c1)c1ccc(Cl)cc1 (stereo unspecified)	3.55µM*	CHIKV nsP2 cell=29.6%;CHIKV NSP2 FL=3.66µM*;Furin counterscr=?;NS23 peptide cs=11.6µM*;Papain cs=8.7%;nsP2pro confirm=7.11µM*;HCV NS3 counter=3.66µM*
Cc1ccccc1OCc1nc(C2CN(C(=O)c3nccc4ccccc34)C2)no1	3.4%
O=C(Nc1nc(-c2ccccc2)cs1)c1ccncc1NS(=O)(=O)c1cccc(Cl)c1	i
O=c1c2ccc([N+](=O)[O-])cc2nc2sc(Nc3ccc4c(c3)CCC4)nn12	i
C[C@@]1(F)[C@H](O)[C@@H](CO)O[C@H]1n1ccc(=O)[nH]c1=O	-18.9%
CC(C)c1nc2c(cnn2C)c(=O)n1N	-1.1%
CC(=O)N[C@@H](CCCN=C(N)N)C(=O)N[C@H]1CSSC[C@@H](C(N)=O)NC(=O)[C@H](Cc2c[nH]c3ccccc23)NC(=O)[C@H](CCCN=C(N)N)NC(=O)[C@@H](Cc2ccccc2)NC(=O)[C@H](Cc2cnc[nH]2)NC(=O)[C@@H](C)NC1=O	223.8%
Cc1nn(CCC#N)c(C)c1[C@@H]1C=C[C@@H](NC(=O)c2cccs2)C1	?	CHIKV nsP2 cell=3.5%
O=C(COc1ccccc1[N+](=O)[O-])N1CCN(CCc2ccncc2)CC1	?	CHIKV nsP2 cell=9.3%
Oc1cc2c(cc1CN1CCN(c3ncccn3)CC1)OCO2	10µM*	CHIKV nsP2 cell=-28.7%;CHIKV NSP2 FL=?;Furin counterscr=-3.9%;NS23 peptide cs=16.3µM*;Papain cs=-3.4%;nsP2pro confirm=7.11µM*;HCV NS3 counter=?
CC(C)(C)NC(=O)[C@@H]1C[C@@H]2CCCC[C@H]2CN1C[C@@H](O)[C@H](Cc1ccccc1)NC(=O)[C@H](CC(N)=O)NC(=O)c1ccc2ccccc2n1	-9.4%
CN1C(=O)[C@]23C[C@H]4C(C)(C)[C@]5(CNc6c5ccc5c6OC=CC(C)(C)O5)C[C@@]41CN2CC[C@@]3(C)O	21.4%
COc1cc(NS(=O)(=O)c2ccc(C)cc2)c(C(=O)Nc2nc(-c3ccccc3)cs2)cc1OC	i
O=C1NS(=O)(=O)C(c2ccccc2)C1c1ccccc1 (stereo unspecified)	1.2%
CC1(C)CCC[C@@]2(C)[C@H]1[C@H](O)C=C1COC(=O)[C@@]12O	-13.4%
CC(C)N(CCC(=O)c1ccc2ccccc2c1)Cc1ccccc1	0.556µM*	CHIKV nsP2 cell=?;CHIKV NSP2 FL=0.919µM*;Furin counterscr=-12.0%;NS23 peptide cs=5.8µM*;Papain cs=96.4%;nsP2pro confirm=0.504µM*;HCV NS3 counter=i
CS(=O)(=O)c1ncc(Cl)c(C(=O)N(Cc2ccc(Cl)cc2)Cc2ccco2)n1	4.78µM*	CHIKV nsP2 cell=2.59µM*;CHIKV NSP2 FL=?;Furin counterscr=-5.5%;NS23 peptide cs=4.11µM*;Papain cs=1.7%;nsP2pro confirm=2.25µM*;HCV NS3 counter=i
CO[C@@H](Cc1ccc(OCCc2nc(-c3ccccc3)oc2C)c2ccsc12)C(=O)O	9.88µM*	CHIKV nsP2 cell=21.3%;CHIKV NSP2 FL=-0.2%;Furin counterscr=-6.4%;NS23 peptide cs=i;Papain cs=?;nsP2pro confirm=?;HCV NS3 counter=i
SMILES	nsP2pro inh	others
CCCN(C)c1ncnc2ccc(-c3ccc4c(c3)OCO4)cc12	-1.6%
CCCCOc1ccc(C(=O)Nc2ccc(F)cc2F)cc1	-7.8%
CC(=O)Nc1ccc(-c2nc3ccccc3s2)cc1	i
NS(=O)(=O)C#Cc1ccccc1	7.85µM*	CHIKV nsP2 cell=?;CHIKV NSP2 FL=13µM*;Furin counterscr=-6.9%;NS23 peptide cs=?;Papain cs=-6.9%;nsP2pro confirm=6.34µM*;HCV NS3 counter=i
CCNC(=O)N[C@@H]1C=C[C@@H](c2c(C)nn(-c3ccc(F)cc3)c2C)C1	1.5%[39.2 µM]
Cc1cc(C)nc(NC(=S)N2CCN(c3ccc4nsnc4c3)CC2)c1	3.16µM*	CHIKV nsP2 cell=16.3µM*;CHIKV NSP2 FL=7.3µM*;Furin counterscr=-8.4%;NS23 peptide cs=11.6µM*;Papain cs=-8.0%;nsP2pro confirm=8.96µM*;HCV NS3 counter=?
COc1cc(F)ccc1-c1nc(-c2c(C)noc2C)cc2[nH]c(C)cc12	-9.2%[39.2 µM]
COC(=O)N1CCCCC12Cc1ccccc1NC2=O (stereo unspecified)	-3.6%[39.2 µM]
C[C@]12CCC[C@](C)(C(=O)O)C1CCC13C=C(CO)C(CCC12)C3 (stereo partly specified)	-8.1%
COc1ccc(CNc2nc(-c3ccccc3C(F)(F)F)nc3ccccc23)cc1	i
NS(=O)(=O)c1ccc(NC(=O)Nc2ccc(F)cc2)cc1	7.4%
CO/N=C(/C(=O)N[C@@H]1C(=O)N2C(C(=O)OCOC(=O)C(C)(C)C)=C(C)CS[C@H]12)c1csc(N)n1	-25.0%
O=S(=O)(c1ccccc1)n1nc(-c2ccccc2)nc1NCc1ccc(Cl)cc1	-10.3%
CCc1ccc(NS(=O)(=O)c2ccc3[nH]c4c(c3c2)CCCCCC4)cc1	-19.0%
CC[C@H]1OC(=O)[C@H](C)[C@@H](O[C@H]2C[C@@](C)(OC)[C@@H](O)[C@H](C)O2)[C@H](C)[C@@H](O[C@@H]2O[C@H](C)C[C@H](N(C)C)[C@H]2O)C(C)(O)C[C@@H](C)/C(=N\OCOCCOC)[C@H](C)[C@@H](O)[C@]1(C)O (stereo partly specified)	-3.7%
COc1ccc2c(C(=O)c3ccc(Cl)cc3)c(C)n(CC(=O)O)c2c1	-17.8%
